Rows were chosen to be rich in hits. Some 11% of all compounds tested hit in one or more screens of this group.
PNC assembly inh: inhibitors of perinucleolar compartment assembly | AID 2417 | PC3M PTB-GFP, PNC prevalence imaging, 16 h; hits give low values | activity change (PNC), negative = inhibition, % at 10 µM | 3.1% of 140,000 active;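 active = readout at or below -70, meaning at least 70% loss of cells showing the perinucleolar compartment, a nuclear body marking cancer cells; inconclusive = readout between -30 and a set limit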
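Compounds are pinned in duplicate onto adhered PC3M cells stably expressing GFP-tagged PTB and incubated 16 h at 37 C. Cells are then fixed, nuclei stained with Hoechst, and PNC-positive cells counted.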
RGS12 GoLoco inh: blocks human Gai1 binding to RGS12 GoLoco peptide, red readout | P63096 | Gai1:RGS12 GoLoco peptide FP, rhodamine, 10 min | Potency, µM (titrated, usually from 61.6 µM), hits mostly inhibitors | 0.44% of 230,000 active | AID 880; active = well fitted inhibition curve with a large enough effect, not every such curve was filed as active; inactive = no such curve, though single readings can be large or run the other way; also: nearly all actives have a fitted effect of over 30% in size
HttQ103 aggreg: mutant huntingtin aggregation inhibition; AID 1688; PC12 HttQ103-GFP aggregates, Acumen cytometry, 40 h; Potency, µM (series often up to 46.1 µM), usual class: inhibitors; 1.1% of 220,000 active; also: nearly all actives have a fitted effect of over 60% in size
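PC12 cells with ecdysone-inducible HTT exon1 Q103-GFP, induced by 100 nM tebufenozide, given compounds in a concentration series. GFP aggregates (1–25 um, 6 SD above background) counted in lysates by laser-scanning cytometry, 488 nm excitation.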
HTT cytoprotect: cytoprotection in Huntington HTT-Q103 PC12 cell model; 0.14% of 230,000 active; Potency, µM (doses to about 56.4 µM), usual class: activators; AID 1471; PC12 HTT-Q103 induced, cytoprotection, ATP luminescence, 40 h; also: nearly all actives have a fitted effect of over 45% in size
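Readout: ATPlite luminescence (ATP level). Model: stable PC12, inducible Htt exon1 Q103-GFP. Inducer: tebufenozide, 100 nM final. Compounds: dose series. No G418 in medium.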
ALDH1A1 block: blocks purified human ALDH1A1 activity; Purified ALDH1A1, NADH fluorescence, propionaldehyde substrate; Potency, µM (highest dose often 75.3 µM), actives largely listed as inhibitors; 7.3% of 220,000 active; AID 1030; active = well fitted inhibition curve with a large enough effect, not every such curve was filed as active; inconclusive = small, poorly fitted or top-dose-only effect, or another doubt; inactive = no such curve, though single readings can be large or run the other way
Target sequence (P00352 whole entry, looked up): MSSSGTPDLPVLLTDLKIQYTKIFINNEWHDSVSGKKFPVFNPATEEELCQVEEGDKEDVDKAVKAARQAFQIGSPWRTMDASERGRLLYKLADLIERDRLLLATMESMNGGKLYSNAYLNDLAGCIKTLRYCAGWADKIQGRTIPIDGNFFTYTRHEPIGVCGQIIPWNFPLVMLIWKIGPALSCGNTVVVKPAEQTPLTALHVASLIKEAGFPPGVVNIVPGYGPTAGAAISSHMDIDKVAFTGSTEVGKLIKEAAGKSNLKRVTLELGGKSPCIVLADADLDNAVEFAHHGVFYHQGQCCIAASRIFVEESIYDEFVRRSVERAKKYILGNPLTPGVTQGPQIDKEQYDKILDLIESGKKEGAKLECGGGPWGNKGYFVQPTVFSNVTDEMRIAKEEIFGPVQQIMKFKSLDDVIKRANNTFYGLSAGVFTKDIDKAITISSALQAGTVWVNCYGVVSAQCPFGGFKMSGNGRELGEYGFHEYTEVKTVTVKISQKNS
HPGD block: inhibitors of human 15-hydroxyprostaglandin dehydrogenase (HPGD); P15428; purified HPGD, NADH fluorescence kinetic, PGE2 substrate; Potency, µM, most hits filed as inhibitors; 4.3% of 150,000 active; active = well fitted inhibition curve with a large enough effect, not every such curve was filed as active; inconclusive = small, poorly fitted or top-dose-only effect, or another doubt; inactive = no such curve, though single readings can be large or run the other way
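20 nM HPGD preincubated 15 min at room temperature with compound in 50 mM Tris-HCl pH 8, 0.01% Tween 20. Started with 1 mM NAD+ and 30 uM prostaglandin E2; NADH fluorescence (360/450 nm) read 5 times over 30-s intervals, last minus first.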
Each line names hits and unclear results; the compound was inactive in the other large screens. Unless noted, calls follow the shape of the dose curve; as a rule, active = well fitted curve in the direction sought with a large enough effect; inconclusive = small, poorly fitted or top-dose-only effect, or another doubt; inactive = no such curve, though single readings can be large; an effect the other way counts as inactive or inconclusive.

COc1ccc2[nH]c3c(=O)n(Cc4ccncc4)cnc3c2c1	none (no result: PNC assembly inh, ALDH1A1 block, HPGD block)
CC(C)[N+](C)(C)CC#CC(O)(c1ccccc1)c1ccccc1	RGS12 GoLoco inh 3.2µM (no result: PNC assembly inh, ALDH1A1 block, HPGD block)
CC(NC(=O)OCc1ccccc1)C(=O)Oc1cc2oc(=O)cc(-c3ccccc3)c2cc1Cl (configuration not stated)	HttQ103 aggreg 8.9µM, ALDH1A1 block inconclusive, HPGD block inconclusive
O=C(NC(=S)Nc1ccccc1N1CCCCC1)c1ccc(-c2cccc([N+](=O)[O-])c2)o1	ALDH1A1 block inconclusive
N#C/C(=C\c1ccc(N2CCOCC2)o1)C(=O)Nc1ccc(O)cc1	ALDH1A1 block 20µM (no result: PNC assembly inh, HPGD block)
CCOC(=O)/C(C(=O)Nc1ccccc1Cl)=C1/NC(C)(C)Cc2ccccc21	ALDH1A1 block 14.1µM
CC(=O)N1CCC2(CCCN(C(c3ccccc3)c3ccccc3)C2)CC1	none (no result: PNC assembly inh, HttQ103 aggreg)
Cc1ccc(S(=O)(=O)n2nc(-c3ccco3)nc2SCc2ccccc2)cc1	PNC assembly inh inconclusive, ALDH1A1 block 22.4µM, HPGD block 25.1µM
N#C/C(=C/c1ccc(N2CCCCC2)o1)C(=O)Nc1ccc2ccccc2c1	PNC assembly inh -91.3, HttQ103 aggreg 2.51µM, ALDH1A1 block inconclusive, HPGD block inconclusive
O=C(/C=C/Nc1ccccc1F)c1cccs1	RGS12 GoLoco inh 8.9µM, ALDH1A1 block inconclusive
NCC[C@H](N)C(=O)O	none (no result: PNC assembly inh, HttQ103 aggreg)
CCOC(=O)c1nnn(-c2nonc2N)c1-c1ccccc1	none
COc1ccc(CNC(=O)C/C(C)=N/NC(=O)Cc2ccc(OC)cc2)cc1	none
COc1ccc(OCc2nnc(SCC(=O)N3CCOCC3)o2)cc1	none (no result: PNC assembly inh, HPGD block)
CN=c1scc(C)n1/N=C/c1ccc(O)c(O)c1O	ALDH1A1 block 3.2µM, HPGD block 7.1µM
CCCCCNS(=O)(=O)c1cc(C)ccc1OC	none
COCCN1C(=O)N[C@@H](c2ccccc2)[C@H](C(=O)OC)[C@H]1C	HTT cytoprotect inconclusive (no result: PNC assembly inh, HttQ103 aggreg)
O=C(CCn1cnnn1)Nc1ccc(F)cc1	none (no result: PNC assembly inh, HPGD block)
CCN(CC)c1ccc(/C=C(/C#N)C(=O)NCc2ccccc2)o1	PNC assembly inh -90, HttQ103 aggreg inconclusive, ALDH1A1 block 2.8µM, HPGD block 16µM
FC(F)(F)c1cc(NC(=S)NC23CC4CC(CC(C4)C2)C3)cc(C(F)(F)F)c1	none (no result: PNC assembly inh, HttQ103 aggreg)
CCOc1ccc(NC(=O)CN2CCN(CC(=O)Nc3ccc(Cl)c(C(F)(F)F)c3)CC2)cc1	PNC assembly inh inconclusive, ALDH1A1 block 12.6µM
COC1(C#CC2C=CC(OC(C)=O)C(COC(C)=O)O2)CCCCC1 (configuration not stated)	ALDH1A1 block inconclusive (no result: PNC assembly inh, RGS12 GoLoco inh, HttQ103 aggreg, HPGD block)
COc1ccc(/C=C(\C#N)C(=O)NC2CCS(=O)(=O)C2)cc1OC (configuration not stated)	PNC assembly inh -119.3
Cc1ccc(C)c(N(CC(=O)NCCSCc2ccco2)S(C)(=O)=O)c1	ALDH1A1 block 3.55µM
COc1ccc(C(=O)c2ccc(N(C)C)cc2)c(OC)c1	PNC assembly inh inconclusive
CSc1nc(C)cc(NC(N)=O)n1	none
Cc1ccccc1N=Nc1c(C)[nH]n(-c2ccccc2)c1=O	none (no result: PNC assembly inh, HPGD block)
Cc1cc([N+](=O)[O-])ccc1NC(=O)c1ccco1	ALDH1A1 block 15.8µM (no result: PNC assembly inh, HPGD block)
O=C(c1ccccc1Cl)N1CCc2ccccc2C1	HttQ103 aggreg inconclusive, ALDH1A1 block inconclusive, HPGD block 4.5µM
CSc1nc(-c2ccco2)nn1S(=O)(=O)c1ccccc1	PNC assembly inh inconclusive, ALDH1A1 block 14.1µM, HPGD block 14.1µM
COc1ccc(NS(=O)(=O)c2ccc(OC)c3ccccc23)cn1	HttQ103 aggreg 17.8µM, ALDH1A1 block 7.08µM
CC(=O)NS(=O)(=O)c1ccc(NC(=O)c2ccc3c(c2)C(=O)N(CCC(C)C)C3=O)cc1	ALDH1A1 block inconclusive, HPGD block 28µM (no result: HTT cytoprotect)
CNC(=O)COC(=O)c1ccc(Cl)c(S(=O)(=O)N2CCCC2)c1	HttQ103 aggreg inconclusive, HTT cytoprotect 2.8µM, ALDH1A1 block inconclusive (no result: PNC assembly inh, HPGD block)
